Many of the other results were omitted from the sample, so hits are more common in it than they were.
Glioma ERSR ind: inducers of ER stress response in human glioma cells | U87-MG GRP78 promoter luciferase reporter, 16 h | Potency, µM, without a hit: at the top dose activation, hits mostly activators | actives 0.02% (n = 420,000) | AID 602332; also: series mostly up to about 76 µM; % of control where 0% means no effect; nearly all actives have a fitted effect of over 35% in size
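ERSR induction read as luciferase luminescence (Bright-Glo, 10 min at room temperature) in stably transfected human U87-MG glioma cells exposed to compounds for 16 h, using GRP78 as sensor.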
G9a block: G9a (human) methyltransferase inhibition; Q96KQ7; G9a H3K9 monomethylation, AlphaScreen, 2 h; Potency, µM (highest dose often 102 µM), for inactives: top-dose activity, negative = inhibition, actives largely listed as inhibitors; actives 8.8% (n = 350,000); also: % is scaled to controls: 0 for no effect and ±100 for the full control effect; nearly all actives have a fitted effect of over 75% in size
Target sequence (Q96KQ7 913-1193 limits assumed): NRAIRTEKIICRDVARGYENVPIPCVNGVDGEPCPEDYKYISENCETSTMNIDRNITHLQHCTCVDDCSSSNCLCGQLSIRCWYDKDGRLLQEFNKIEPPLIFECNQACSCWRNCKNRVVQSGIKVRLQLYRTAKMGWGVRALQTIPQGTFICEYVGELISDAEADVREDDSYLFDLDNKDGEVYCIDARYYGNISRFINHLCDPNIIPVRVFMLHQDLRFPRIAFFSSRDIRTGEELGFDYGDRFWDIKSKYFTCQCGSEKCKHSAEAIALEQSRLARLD
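Chemiluminescent proximity detection of H3K9 monomethylation, read after 10 min bead incubation in the dark. Reaction: 20 nM G9a, 500 nM biotin-H3K9 peptide, 20 uM SAM cofactor, 2 h, room temperature, following 15 min enzyme-compound preincubation.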
VDR inh: inhibitors of human vitamin D receptor; Potency, µM, inactives show max response, negative = inhibition, usual class: inhibitors; actives 0.93% (n = 400,000); P11473; VDR-SRC2-3 peptide fluorescence polarization, 2 h; also: % is scaled to controls: 0 for no effect and ±100 for the full control effect
Target sequence (P11473 whole entry, looked up): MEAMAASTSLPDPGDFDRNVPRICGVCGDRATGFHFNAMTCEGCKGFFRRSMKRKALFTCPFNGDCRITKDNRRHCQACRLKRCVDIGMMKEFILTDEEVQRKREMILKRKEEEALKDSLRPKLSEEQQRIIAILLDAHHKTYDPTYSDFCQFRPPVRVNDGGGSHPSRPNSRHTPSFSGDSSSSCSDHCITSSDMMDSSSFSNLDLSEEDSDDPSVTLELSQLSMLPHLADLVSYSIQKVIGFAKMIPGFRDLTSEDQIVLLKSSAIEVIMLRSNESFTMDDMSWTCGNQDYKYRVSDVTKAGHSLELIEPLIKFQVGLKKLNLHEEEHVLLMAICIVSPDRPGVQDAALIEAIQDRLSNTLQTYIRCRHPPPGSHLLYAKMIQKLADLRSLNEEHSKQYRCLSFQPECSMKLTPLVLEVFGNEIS
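FP read-out; VDR + SRC2-3 coactivator peptide; 23 nl compound by pintool; 2 h RT incubation; reagents held at 4 deg C, protected from light.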
Sfp inh: Sfp phosphopantetheinyl transferase inhibition. Q9F4F7. Biochemical Sfp PPTase activity, qHTS. Potency, µM, for the others: largest response in the series, negative = inhibition, usual class: inhibitors. actives 3.5% (n = 310,000). AID 1490;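 also: the enzyme is Sfp with the accession as filed and its product quenches rhodamine fluorescence; 0% = enzyme reaction without inhibitor and -100% = no enzyme wells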
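With Hepes-Na pH 7.6 buffer containing 10 mM MgCl2, Sfp (15 nM) modified BHQ-2-YbbR (12.5 uM) using rhodamine-CoA (5 uM). Two reads 30 minutes apart at 525/598 nm yielded each well's rate.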
12-LOX inh: blocks human arachidonate 12S-lipoxygenase; actives 1.1% (n = 580,000); P18054; purified 12hLO, xylenol orange hydroperoxide absorbance; Potency, µM (doses to about 108 µM), without a hit: at the highest dose activity change, negative = inhibition, usual class: inhibitors; also: % is scaled to controls: 0 for no effect and ±100 for the full control effect
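Purified human 12hLO (150 nM final) in 25 mM Hepes, 0.01% Triton X-100, pH 7.0 was preincubated 15 min at room temperature with compound. Then 40 uM arachidonic acid was added, 30 min. Hydroperoxide was read by Fe-XO absorbance ratio 573/405 nm.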
Active calls of the source: *; ? = inconclusive; . = no result given; [ ] = remark or other dose. Calls follow the shape of the dose curve; as a rule, active = well fitted curve in the direction sought with a large enough effect; inconclusive = small, poorly fitted or top-dose-only effect, or another doubt; inactive = no such curve, though single readings can be large; an effect the other way counts as inactive or inconclusive. Potency is read from the fitted curve at half-maximal effect.

SMILES	Glioma ERSR ind	G9a block	VDR inh	Sfp inh	12-LOX inh
CCN(c1ccc(OC)cc1)S(=O)(=O)c1nnc(NC(=O)c2ccccc2C)s1	9.1%	-41.0%[59 µM]	10.3%	.	-13.3%
COC(=O)CCC(C)C1CCC2C3CCC4C[C@H](OC(=O)c5ccccc5)CCC4(C)C3CC(=O)C12C (stereo not given in full)	.	.	.	.	24.2%
O=C(NCCc1ccccc1)/C(=N\O)c1ccccc1	-8.4%	-35.7%	-19.5%	3.4%	1.1%
CC(=O)C1=C(C)N(Cc2ccc(Cl)cc2)C(=S)NC1c1cccc(Br)c1 (stereo not given)	.	.	.	.	39.8µM*
CC(=O)Nc1cc(C(=O)COC(=O)c2cccc3ccccc23)ccc1O	.	.	.	.	-2.1%
CC1CN(CCCCOc2ccc(Cl)c3ccccc23)CC(C)O1 (stereo not given)	-4.2%	.	-12.5%	79.4µM*	?
Cc1ccc(C2=NC3(CCN(C(=O)c4ccsc4)CC3)ON2)cc1	.	.	.	.	41.9%
O=C(CC12CC3CC(CC(C3)C1)C2)NC(=S)NCc1ccco1	-5.6%	-46.5%	-6.4%	-6.7%	28.2µM*
COc1ccc(-c2csc(CCn3nc(C)c4c(C(F)(F)F)cc(=O)[nH]c43)n2)cc1	.	.	.	.	17.8µM*
CCC1CCc2c(sc(N)c2C(N)=O)C1 (stereo not given)	-4.3%	.	?	.	?
CC1(C)CC(=O)CC(C)(C)N1	.	.	.	.	-7.8%
CN1CC=C2C(C#N)=C(N)C(C#N)(C#N)[C@H](c3ccoc3)[C@H]2C1	-5.6%	39.8µM*	?	-0.4%	.
Cc1nn(C)c(Cl)c1C=O	.	.	.	.	-34.6%
CC(C)CNC(=O)COc1ccc2c(C(C)C)cc(=O)oc2c1	.	.	.	.	4.9%
Cc1ccc(NC(=O)C=C2CCCCC2)cc1	.	.	.	.	9.0%
CCCOc1ccccc1NC(=O)c1cc2cccc(OC)c2oc1=O	.	.	.	.	-4.6%
O=C(CN1C(=O)c2ccccc2C1=O)c1ccc(F)cc1	0.9%	-13.7%[2.33 µM]	-11.0%	-0.6%	0.4%
CNC(=O)c1ccc(NC(=O)c2nsc3ccccc23)cc1	.	1.5%[59 µM]	4.6%	.	-18.4%
Cc1ccc2sc(NNC(=O)C3COc4ccccc4O3)nc2c1C (stereo not given)	-2.2%	31.6µM*	-21.9%	?	?
O=C(O)C1C2CCC(CC2)C1C(=O)N1CCN(Cc2ccc(F)cc2)CC1 (stereo not given)	-2.2%	?	-9.5%	35.5µM*	-19.6%
c1ccc(CNc2oc(-c3ccccc3)nc2-c2ccccc2)cc1	.	.	14.1µM*	-12.5%	.
CC1(COc2cccnc2)COc2ccc(C(=O)NCCc3ccccc3)cc2N1 (stereo not given)	.	.	.	.	53.6%[176 µM]
CCCn1nnc(NC(=S)NC(=O)CC)n1	-0.8%	8.91µM*	9.0%	39.8µM*	?
CC1CCN(C(=O)c2ccc(CSc3nc4ccncc4n3Cc3ccc(F)cc3)cc2)CC1	-2.7%	79.4µM*	-14.4%	-2.9%	22.0%
CN(Cc1ccccc1)C(=O)c1ccco1	1.4%	-22.6%	19.1%	8.9%	7.1%
SMILES	Glioma ERSR ind	G9a block	VDR inh	Sfp inh	12-LOX inh
COc1cc([N+](=O)[O-])cc(/C=N/N(CCC#N)C(C)=O)c1O	-7.5%	44.7µM*	-7.9%	12.8%	-26.1%
NNC(=O)c1ccc2c(c1)S(=O)(=O)NNC2=O	-2.3%	11.2µM*	?	-5.3%	?
Cc1ccccc1C(=O)N1CCC(c2nn(-c3ccc(Cl)cc3)c(=O)[nH]2)CC1	.	.	.	.	44.7µM*
CCc1ccc(NC(=O)OCC(C)C)cc1	.	.	.	.	24.1%
CN(C)S(=O)(=O)c1cc(NC(=O)CNCCN2CCOCC2)ccc1Cl	4.1%	10µM*	-1.3%	?	-19.7%
O=C(Oc1ccc(C(=S)N2CCOCC2)cc1)c1cc([N+](=O)[O-])cc([N+](=O)[O-])c1	-1.3%	35.5µM*	-27.0%	-4.0%	-15.9%
Cc1ccc2[nH]c3c(c2c1)CN(C(=O)CN1c2ccc(F)cc2CCC1C)CC3 (stereo not given)	-3.3%	31.6µM*	31.7%	6.3%	?
CC(=O)c1cccc(Nc2nc3ccccc3nc2NS(=O)(=O)c2cc(C)ccc2C)c1	.	.	.	.	-39.8%
CCCC(=O)OCC	.	.	.	.	-1.1%[176 µM]
CCc1n[nH]c(=S)n1/N=C/c1c(O)ccc2ccccc12	-4.8%	?	-1.4%	-13.9%	-7.0%
CCONC(=O)c1ccc(NC(=O)c2cccs2)cc1	.	.	.	.	22.8%
S=C1SCN(Cc2ccccn2)CN1Cc1ccco1	-1.2%	2.24µM*	?	10µM*	?
CNC(=O)CN(C)S(=O)(=O)N1CCCC(C)C1 (stereo not given)	.	.	.	.	6.8%
CCCn1c(N)c(C(c2ccc(C(=O)OC)cc2)N2CCN(c3ccccc3)CC2)c(=O)[nH]c1=O (stereo not given)	-1.7%	13.7%[59 µM]	-1.6%	-16.6%	7.7%
CN(C)C(=S)c1ccc(N(C)C)cc1	5.4%	7.94µM*	?	15.8µM*	?
Oc1ccc(/C=N/N2CCCCC2)c(O)c1O	-4.4%	1.58µM*	?	7.94µM*	1.6%
COC(=O)c1c(NC(C)=O)sc(C(=O)N2CCOCC2)c1C	-1.6%	29.0%	-0.1%	-6.5%	23.3%
CCOc1c(/C=C/c2ccc3cccc(O)c3n2)cccc1OC	.	.	.	.	-27.4%
CCN(C(=O)CN1CCc2ccccc21)c1c(N)n(Cc2ccccc2)c(=O)[nH]c1=O	-0.5%	28.2µM*	-18.7%	-3.4%	-0.7%
O=C(COc1ccccc1O)NNc1ccccc1	0.4%	15.8µM*	-8.2%	7.0%	-28.6%
CCCC/C(O)=C1\C(=O)CCCC1=NCCc1c(C)[nH]c2ccc(OC)cc12	-4.1%	70.8µM*	7.1%	14.1%	6.2%
COc1ccc(-c2csc(NC(=S)NC(=O)c3cccs3)n2)cc1Br	-6.0%	4.4%	-12.1%	-6.0%	0.0%
CCOC(=O)c1c(CN2CCN(c3ccccc3)CC2)oc2ccc(O)cc12	3.5%	39.8µM*	1.4%	4.0%	-11.6%
O=C(O)c1ccc(F)c(S(=O)(=O)N2CCCCC2)c1	.	.	.	.	-20.8%
CC1Cc2ccccc2N1C(=O)CSc1nc2cc(S(=O)(=O)N3CCOCC3)ccc2o1 (stereo not given)	.	.	.	.	4.9%
SMILES	Glioma ERSR ind	G9a block	VDR inh	Sfp inh	12-LOX inh
COc1ccc(OC)c(CNCc2ccc3c(c2)OCO3)c1	-2.4%	35.5µM*	4.4%	-12.2%	-13.2%
Cc1ccc(N2CC(C(=O)N3CCC(C(=O)Nc4nnc(C(C)C)s4)CC3)CC2=O)cc1 (stereo not given)	-5.8%	44.7µM*	5.0%	-14.4%	?
CCN(CC)C(=O)C1CCCN(Cc2ccccc2)C1 (stereo not given)	-4.0%	25.1µM*	-17.7%	-12.6%	?
Cc1cc(N2C(=O)C=CC2=O)c([N+](=O)[O-])cc1C	-14.7%	1.26µM*	31.6µM*	-98.3%	.
Oc1c(Br)cc(C2N=C(c3ccccc3)NO2)cc1Br (stereo not given)	-2.2%	37.3%[0.501 µM]	-6.9%	-11.2%	28.2µM*
O=[N+]([O-])c1ccc2c(c1N1CCCCC1)=NC1(CCCCC1)[N+]=2[O-]	-1.3%	50.1µM*	-9.2%	25.1µM*	0.0%
COc1ccc(CCNCC(=O)Nc2ccc(C)c(S(=O)(=O)N(C)C)c2)cc1	-2.5%	14.1µM*	-4.7%	-12.9%	-18.4%
